B2AR arrestin = qHTS assay of beta-arrestin-biased ligands of beta2-adrenergic receptor | Potency, µM (top dose mostly 46.1 µM), for inactives: at the highest dose activation, usual class: activators | Beta-2 adrenergic receptor (Homo sapiens), P07550 | beta-arrestin recruitment to beta2AR, cell-based reporter | 330,000 compounds, 0.02% hits | AID 492947, 2010;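 also: potency is read from the fitted curve at half-maximal effect; 0% = DMSO controls and full agonism = EC100 isoproterenol or metaproterenol; nearly all actives have a fitted effect of over 65% in size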
Target sequence (P07550 whole entry, looked up): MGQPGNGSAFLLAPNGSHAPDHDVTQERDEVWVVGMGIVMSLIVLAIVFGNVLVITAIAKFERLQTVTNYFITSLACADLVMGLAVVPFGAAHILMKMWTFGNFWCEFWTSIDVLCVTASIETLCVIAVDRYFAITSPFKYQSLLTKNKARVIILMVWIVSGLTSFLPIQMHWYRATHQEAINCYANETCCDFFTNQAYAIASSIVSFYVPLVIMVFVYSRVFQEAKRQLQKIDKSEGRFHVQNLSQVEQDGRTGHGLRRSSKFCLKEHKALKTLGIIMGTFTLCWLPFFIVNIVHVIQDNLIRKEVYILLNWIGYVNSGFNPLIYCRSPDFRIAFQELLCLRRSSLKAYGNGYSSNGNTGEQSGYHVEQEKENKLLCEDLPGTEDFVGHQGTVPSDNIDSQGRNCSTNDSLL
ELG1 repair inh = qHTS screen for small molecules that inhibit ELG1-dependent DNA repair in human embryonic kidney (HEK293T) cells expressing luciferase-tagged ELG1; HEK293T ELG1-luciferase reporter, luminescence, 16 h; DNA damage induced by 5-fluorouridine; Potency, µM (titrated, usually from 46.1 µM), for the others: top-dose activity change, negative = inhibition, hits mostly inhibitors; 330,000 compounds, 2.3% hits; AID 504467, 2011; also: potency is read from the fitted curve at half-maximal effect; nearly all actives have a fitted effect of over 55% in size
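5-Fluorouridine DNA damage + compound/DMSO, 2,000 cells/well, 16 h, 37 °C/5% CO2. ONE-Glo, 30 min RT, luminescence. Readout = decrease in reporter signal.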
RORgamma inh = qHTS for inhibitors of ROR gamma transcriptional activity | Nuclear receptor ROR-gamma (Mus musculus), P51450 | Potency, µM (series often up to 53.6 µM), for inactives: at the top dose activity change, negative = inhibition, hits mostly inhibitors | AID 2551, 2010 | 310,000 compounds, 5.4% hits | Drosophila S2 Gal4-RORgamma UAS-luciferase reporter, 20 h; also: potency is read from the fitted curve at half-maximal effect; nearly all actives have a fitted effect of over 60% in size
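Compounds are pin-transferred onto Drosophila Schneider cells expressing a copper-inducible Gal4–ROR gamma transactivation domain fusion. After 1 hr, copper sulfate is added to 700 uM final; luciferase is read 20 hr later.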
TSHR antag = Antagonists of the Thyroid Stimulating Hormone Receptor: HTS campaign. Thyrotropin receptor (Homo sapiens), P16473. TSHR-expressing cells, TSH-stimulated cAMP HTRF, 2 h; stronger effect = lower value. activity change, negative = inhibition, % at 11.5 µM. 330,000 compounds, 0.2% hits;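 active = activity change below a set negative limit, meaning inhibition stronger than a set level, cut at about -70% in these data; inconclusive = activity change between two set negative limits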
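TSHR-expressing cells were treated with compounds, then stimulated with TSH at EC80 (4nM final) for 2 hours at 37 deg C. Cellular cAMP was measured by HTRF competition between lysate cAMP and cAMP-d2 for a cryptate-labelled anti-cAMP antibody.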
Gal4-VP16 FLuc = VP16 counterscreen qHTS for inhibitors of ROR gamma transcriptional activity; Drosophila S2 Gal4-VP16 UAS-luciferase, luminescence, 20 h; Potency, µM (top dose mostly 53.6 µM), for inactives: at the top dose activity, negative = inhibition, most hits filed as inhibitors; 310,000 compounds, 3.5% hits; AID 2546, 2010;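 also: Gal4-VP16 expression switched on by copper sulfate through the metallothionein promoter; potency is read from the fitted curve at half-maximal effect; nearly all actives have a fitted effect of over 50% in size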
Numbers without * were called inactive; ? = inconclusive; . = no result shown; [ ] = dose if it differs, or a comment. An excerpt weighted towards active compounds, which were near 7.5% of everything screened. Unless noted, calls follow the shape of the dose curve; as a rule, active = well fitted curve in the direction sought with a large enough effect; inconclusive = small, poorly fitted or top-dose-only effect, or another doubt; inactive = no such curve, though single readings can be large; an effect the other way counts as inactive or inconclusive. Unless noted, % is scaled to controls: 0 for no effect and ±100 for the full control effect.

SMILES	B2AR arrestin	ELG1 repair inh	RORgamma inh	TSHR antag	Gal4-VP16 FLuc
COc1ccc([C@H]2CC(=O)C=C(c3cccc4c3sc3ccccc34)C2)cc1OC	-0.7%	8.2µM*	.	-1.0	.
Cc1cccc[n+]1CC(=O)/C=C1\N(C)c2ccccc2C1(C)C	-0.8%	-3.7%	?	9.6	6.31µM*
CCOC(=O)c1ccc(NC(=S)NC2CCCC2)cc1	-0.8%	?	?	-3.2	?
O=C1NN(c2ccc(F)cc2)C(=O)/C1=C\C=C\c1ccco1	0.1%	-1.1%	1.12µM*	-4.3	?
O=C(Nc1ccc(F)cc1)c1oc2ccccc2c1NC(=O)C1CC1	0.1%	?	6.6%	-14.6	-7.2%
O=C(NC(=S)Nc1cc(Cl)ccc1O)c1cccc(Br)c1	0.5%	-17.2%	1.26µM*	20.9	3.55µM*
Cc1cccc(NC(=S)NNC(=O)Cc2ccccc2)c1	0.4%	10.5%	11.2µM*	-4.3	?
NCCCCC(N)C(=O)NC(Cc1ccc(O)cc1)C(=O)NC(CCCCN)C(=O)O (centres undefined)	.	.	-4.2%	.	0.7%
O=C(c1ccco1)N1CCN(c2ncnc3c2[nH]c2ccccc23)CC1	-1.2%	?	?	-21.6	-26.4%
CN(C)c1cccc(C(=O)NCC(c2ccco2)N(C)C)c1 (centres undefined)	0.1%	?	-4.2%	-17.5	4.4%
S=c1[nH]nc(-c2cccc(Cl)c2)n1Cc1ccccc1	0.0%	24.9%	2.51µM*	-12.5	2.51µM*
COc1ccc(NC(=O)N(C)C[C@H]2Oc3ccc(NC(=O)Nc4c(C)noc4C)cc3C(=O)N([C@H](C)CO)C[C@@H]2C)cc1	1.0%	14.1%	.	-5.8	.
COc1ccc(/C(C)=N\Nc2nc(-c3ccccc3)cc(=O)[nH]2)cc1	-0.7%	2.3%	-17.5%	-7.2	-19.1%
CC(=O)c1cccc(NC(=O)c2cc3ccccn3n2)c1	-0.7%	?	8.91µM*	-1.5	?
COc1c(CC(=O)c2cc3c(cc2O)OC(C)(C)C(O)C3)ccc2c1C=CC(C)(C)O2 (centres undefined)	.	.	-10.1%	.	-5.2%
Cn1cc(CNCc2ccc(-n3cccn3)cc2)c(-c2ccccc2F)n1	0.5%	?	?	-2.5	11.2µM*
Cc1cccc(NC(=S)/N=C(\N)Nc2nc(C)c3ccccc3n2)c1	-1.1%	-10.8%	2.24µM*	26.0	5.01µM*
Cc1ccc(S(=O)(=O)c2c(C(=O)c3ccccc3)cnc3cc4c(cc23)OCCO4)cc1	0.0%	?	?	-82.7*	-4.9%
COC1=C[C@@H](C)C2CC3OC(=O)C[C@H]4C(C)=C(OC)C(=O)C([C@@]2(C)C1=O)[C@@]34C (some centres undefined)	.	.	-0.7%	.	-0.3%
Cc1ccc2c(c1)cc(CN(Cc1ccco1)C(=O)COc1ccccc1)c1nnnn12	0.4%	20.6µM*	?	1.6	-8.1%
CN1CCN(C(c2ccc(C(F)(F)F)cc2)c2cc(Cl)c3cccnc3c2O)CC1 (centres undefined)	0.2%	?	0.398µM*	-10.2	0.891µM*
CCc1cccc(N(C(=O)c2csnn2)C(C(=O)NC2CCCCC2)c2cccnc2)c1 (centres undefined)	-0.9%	-2.0%	-1.7%	-2.3	8.2%
O=C(Nc1nnc(C2=COCCO2)o1)C1CCCCC1	-0.2%	2.6%	19.7%	30.7	1.1%
Cc1cc(C(=O)Nc2cnc3ccccc3c2)ccc1[N+](=O)[O-]	-0.2%	?	20.0%	-16.6	5.7%
O/N=C/c1ccccc1OCc1ccccc1Cl	-0.9%	?	-18.0%	-0.1	-5.3%
SMILES	B2AR arrestin	ELG1 repair inh	RORgamma inh	TSHR antag	Gal4-VP16 FLuc
CN(c1ccc(C(=O)NCc2ccncc2)cc1)S(=O)(=O)c1ccc(Cl)cc1	-0.6%	-1.4%	?	12.7	-2.8%
Cc1cc(C)nc(NC2=NCCN2C(=O)NC2CCCCC2)n1	-0.7%	0.3%	-27.9%	7.5	12.2%
O=C1c2ccccc2C(=O)N1CCCc1cn(C[C@H]2CC[C@H](Cn3cc(CCCN4C(=O)c5ccccc5C4=O)nn3)O2)nn1	-0.4%	8.2µM*	.	20.3	.
CCOc1cc(/C=N/Nc2nnc(C)n2N)ccc1OC(C)=O	0.5%	?	11.2µM*	6.8	?
Oc1ccc(CNCc2ccc3c(c2)OCO3)c2cccnc12	14.4%	.	.	-8.4	.
COc1ccc(-c2nn(-c3ccccc3)cc2C(=O)Nc2cccc(S(=O)(=O)NC3=NCCC3)c2)cc1	-0.2%	23.1µM*	.	0.2	.
C[C@@H]1CN([C@H](C)CO)C(=O)c2cc(NS(=O)(=O)c3cn(C)cn3)ccc2O[C@@H]1CN(C)S(C)(=O)=O	-0.1%	16.8%	.	-4.4	.
Cc1cccc(CNS(=O)(=O)c2csc(C(N)=O)c2)c1	0.1%	4.9%	13.5%	-70.2*	-2.5%
CCOc1cc(Cl)c(S(=O)(=O)NCc2ccccn2)cc1Cl	-0.4%	-8.5%	12.6µM*	-6.8	20µM*
C/C(=C\COc1c2ccoc2cc2oc(=O)ccc12)CCC(O)C(C)(C)O (centres undefined)	.	.	-14.1%	.	-4.3%
O=C(NC(=S)Nc1cccc([N+](=O)[O-])c1)C1CCCC1	0.3%	5.3%	12.6µM*	10.1	?
CCN(CC(=O)Nc1ccc2c(c1)OCCO2)C(=O)/C=C/c1ccc([N+](=O)[O-])cc1	-2.4%	?	.	-3.7	.
O=C(C1CN(C(=O)c2cc3cc(Cl)ccc3o2)c2ccccc2O1)N1CCCCC1 (centres undefined)	-0.8%	?	.	-1.3	.
COCCn1c(C)nnc1SCC(=O)NNC(=O)c1ccc(Br)cc1	0.2%	5.8%	-18.1%	-7.2	-4.7%
CN(C)C(=O)c1ccc(-c2ccc3ncnc(NCc4cccs4)c3c2)cc1	.	.	1.1%	.	-2.6%
CCOc1cc(/C=C(\C#N)C(N)=O)cc(CSc2ccccc2)c1O	.	.	?	.	-7.4%
C=CCn1c(-c2sccc2C)n[nH]c1=S	-0.4%	-2.3%	10µM*	-4.7	?
Cc1ccc(NC(=S)NCCSc2ccc(Cl)cc2)cc1	2.8%	-21.8%	0.794µM*	2.6	0.891µM*
O=C1c2ccccc2NC(c2ccc(Cl)cc2Cl)N1O (centres undefined)	-1.0%	-22.9%	3.55µM*	-0.1	10µM*
COc1cc(C(=O)N/N=C(\c2ccccc2)c2ccccn2)cc(OC)c1OC	-0.5%	?	1.26µM*	-5.4	1.26µM*
Fc1ccc(NC(=S)Nc2cccc3ccccc23)cc1F	6.9%	-7.2%	11.2µM*	-6.1	?
O=C(CNC(=O)c1[nH]cnc1C(=O)N[C@@H](Cc1ccccc1)C(=O)OCc1ccccc1)OCc1ccccc1	0.6%	?	?	-24.0	?
CCCn1c(C(C)NS(=O)(=O)c2ccccc2)n[nH]c1=S (centres undefined)	-0.1%	-5.9%	10µM*	-3.2	-6.2%
CC(=O)N(O)C/C=C/c1cccc(Oc2ccccc2)c1	.	.	?	.	2.7%

Source: PubChem (National Center for Advancing Translational Sciences (NCATS))
